High-throughput results deposited in PubChem by National Center for Advancing Translational Sciences (NCATS).
This is a sample that favours compounds with a hit; in the whole collection about 2.4% have one here.
D2 PAM-1 = HTS Assay for Positive Allosteric Modulators of the Human D2 Dopamine Receptor: Primary Screen for Potentiators; potentiation, % at 10 µM; 340,000 tested, 0.34% active; HEK293 T-REx D2, calcium flux, EC20 dopamine potentiation; D(2) dopamine receptor (Homo sapiens), P14416;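 active means potentiation over 3 SD above the plate norm, cut at about 30% in these data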
Target sequence (P14416 whole entry, looked up): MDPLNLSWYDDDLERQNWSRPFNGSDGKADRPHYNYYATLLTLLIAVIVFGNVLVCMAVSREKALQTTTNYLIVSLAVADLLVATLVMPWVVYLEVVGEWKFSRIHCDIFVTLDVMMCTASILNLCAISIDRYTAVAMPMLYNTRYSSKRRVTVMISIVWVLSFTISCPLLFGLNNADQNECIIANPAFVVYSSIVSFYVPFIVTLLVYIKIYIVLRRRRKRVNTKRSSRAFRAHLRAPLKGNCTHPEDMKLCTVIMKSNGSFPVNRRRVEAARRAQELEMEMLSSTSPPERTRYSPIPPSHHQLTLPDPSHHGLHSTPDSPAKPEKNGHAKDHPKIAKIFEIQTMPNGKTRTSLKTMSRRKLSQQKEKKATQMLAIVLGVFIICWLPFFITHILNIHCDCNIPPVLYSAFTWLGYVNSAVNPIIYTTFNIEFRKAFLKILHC
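Tetracycline-induced Hek293 Trex D2 cells, force-coupled to calcium, loaded with no-wash calcium dye. Compound added with 180 s kinetic read for agonism, then EC20 dopamine and a further 180 s read for potentiation.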
D2 ag-1 = Beta-Arrestin HTS for Positive Allosteric Modulators of the Human D2 Dopamine Receptor: Agonists; DiscoveRx PathHunter D2 beta-arrestin, luminescence, 90 min; 100% = 57 uM dopamine signal; 360,000 tested, 0.084% active; activation, % (test concentration not listed); D(2) dopamine receptor (Homo sapiens), P14416; in the data active means activation above about 40%; inconclusive means between about 15% and that limit
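DiscoveRx PathHunter D2 beta-arrestin cells (2,100/well) attached overnight, then compound-stimulated 90 min at 37 C in HBSS/10 mM HEPES/0.1% Tween-20 buffer; beta-galactosidase complementation read by luminescence after 1 h at ambient temperature. Dopamine 57 uM final (EC100) as control.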
D2 antag = HTS Assay for Allosteric Antagonists of the Human D2 Dopamine Receptor: Primary Screen for Antagonists; D(2) dopamine receptor (Homo sapiens), P14416; HEK293 TREx D2 cells, calcium flux, dopamine EC80; inhibition, % at 10 µM; 340,000 tested, 2% active; in the data active means inhibition above about 30%; inactive means below that, where a call was filed
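HEK293 T-REx D2 cells, tet-induced, calcium dye no-wash. Cpd pintool add, 180 s kinetic, then EC80 DA, 180 s kinetic. Ca flux read.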
D2 ag-2 = HTS Assay for Allosteric Agonists of the Human D2 Dopamine Receptor: Primary Screen for Agonists. 340,000 tested, 0.53% active. HEK293 T-REx D2 cells, calcium flux agonist mode. activation, % at 2 µM. D(2) dopamine receptor (Homo sapiens), P14416. AID 485358, 2010;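 active means activation over 3 SD above normal in the single-dose calcium agonist read, cut at about 30% in these data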
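Agonism scored from kinetic calcium signal (1 read/sec, 180 s) following compound pin transfer, after a 10 s baseline. Cells: HEK293 Trex line expressing inducible D2 receptor coupled to calcium, dye-loaded after overnight culture at 30 C.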
D2 PAM-2 = Beta-Arrestin HTS for Positive Allosteric Modulators of the Human D2 Dopamine Receptor: Potentiators. DiscoveRx D2 beta-arrestin cells, luminescence, 90 min; 100% = 57 uM dopamine signal. potentiation, % (no concentration beside the values). 360,000 tested, 0.23% active. AID 624464, 2012; in the data active means potentiation above about 50%; inconclusive means mostly about 30% to 49%
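PathHunter D2 cells, attached overnight at 37 deg C, received compound in DMSO plus dopamine at EC20 (50 nM final) for 90 min at 37 deg C. Beta-arrestin recruitment was read as luminescence after 1 h with detection reagent at ambient temperature.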
Of the large screens only hits and unclear results are named; the others gave an inactive call.

Cc1cccc(N2CCN(C(=O)C3CCCN(S(=O)(=O)c4ccc5c(c4)oc(=O)n5C)C3)CC2)c1C (centres undefined)	none (no result: D2 ag-1, D2 antag, D2 PAM-2)
CCOC(=O)c1c(C)[nH]c(N=Nc2ccccc2)c1C	D2 antag 67.1
Cc1cccc(NC(=O)CCNC(=O)c2ccccc2)c1	D2 antag 35
N/C(Cc1ccc(Cl)cc1Cl)=N\OC(=O)Cc1cccs1	none
Cc1cc(O)c2c(c1)C(=O)c1cc(O)cc(O)c1C2=O	none (no result: D2 PAM-1, D2 antag, D2 ag-2)
CN(Cc1ccccc1)CC(O)COc1ccc(CNCCCOc2cccnc2)cc1 (centres undefined)	none
O=C(OCC12CC3CC(CC(C3)C1)C2)c1ccc(NCc2cc(O)ccc2O)cc1	D2 ag-1 inconclusive, D2 PAM-2 55 (no result: D2 PAM-1, D2 antag, D2 ag-2)
O=C(Nc1ccc2nc(SCC(=O)N3CCCc4ccccc43)sc2c1)c1ccccc1	none (no result: D2 ag-1, D2 antag, D2 PAM-2)
CS(=O)(=O)N(CC(=O)Nc1cccc([N+](=O)[O-])c1)c1ccccc1F	D2 antag 44
COc1ccc(NC(=O)CNC(=O)Cc2ccccc2)cc1	D2 PAM-1 32
c1ccc(CSc2ncn[nH]2)nc1	D2 antag 42.1
Cc1cc(Br)ccc1NC(=O)CNC(=O)CNc1cccc([N+](=O)[O-])c1	D2 antag 31
CCOc1nc(C)ccc1-c1noc(-c2ccccn2)n1	none
O=C(Cn1c(NCCO)nc2ccccc21)c1ccc([N+](=O)[O-])cc1	D2 antag 30
COc1cc(OC)cc(C(=O)Nc2ccc(-n3cnnn3)c(C)c2)c1	D2 antag 38
Cc1ccc2nc(NC(=O)CSc3nccn3Cc3ccccc3)sc2c1	none (no result: D2 ag-1, D2 antag, D2 ag-2, D2 PAM-2)
CC(C)(C)c1nn(-c2ccccc2)c2[nH]c(=O)c(C=O)cc12	D2 antag 39
CCc1nnc2c(N3CCN(c4cc(Cl)ccc4C)CC3)nc3ccccc3n12	none (no result: D2 ag-1, D2 antag, D2 PAM-2)
COc1ccc(NC(=O)c2cc3c(s2)-c2c(C)cccc2OC3)cc1Cl	none (no result: D2 ag-1, D2 antag, D2 PAM-2)
COCc1nc(-c2ccc(-c3ccccc3)nc2OC)no1	D2 antag 42.3
Cc1ccc(C(C)C)c(OCCN2CCc3ccccc3C2)c1	none
Cc1ccccc1NC(=O)Cn1nc(C)n2cccc2c1=O	none
CCc1nnc(NC(=O)c2ccc(-c3ccc(Cl)cc3)o2)s1	none
O=C(NCC(Cl)c1ccc2ccccc2c1)c1c(F)cccc1F (centres undefined)	D2 antag 69
Cc1ccc(-c2cn3c(n2)sc2cc(C(=O)N4CCCCC4)ccc23)cc1	none (no result: D2 ag-1, D2 antag, D2 PAM-2)
O=C1NC(c2cccs2)Nc2ccccc21 (centres undefined)	none
Cc1cc(C)c(NC(=O)C2CCCN(S(=O)(=O)c3c(C)noc3C)C2)c(C)c1 (centres undefined)	none (no result: D2 ag-1, D2 antag, D2 PAM-2)
Cc1nc2cccnc2n1-c1cccc(C(=O)NCc2ccc(OC(C)C)cc2)c1	none (no result: D2 ag-1, D2 antag, D2 PAM-2)
Oc1cccc(Nc2nc(N3CCOCC3)nc(N3CCOCC3)n2)c1	D2 antag 36.0
Cc1ccc2[nH]c3c(c2c1)CN(C(=O)CN1CCSCC1)CC3	none (no result: D2 ag-1, D2 PAM-2)
O=C(Nc1ccc2c(c1)OCCO2)c1cc2ccccc2o1	D2 antag 33
Clc1ccc(OCCNCCc2ccccc2)cc1	D2 antag 54
N#CCCN1CCN(S(=O)(=O)c2cc(Cl)ccc2Cl)CC1	D2 PAM-1 37
COc1cc2c(C(=O)N3CCN(c4cccc(C)c4)C(C)C3)cn(CC(C)C)c(=O)c2cc1OC (centres undefined)	none (no result: D2 ag-1, D2 antag, D2 PAM-2)
COc1ccccc1C(=O)Nc1ccc(C(=O)OCc2cc(=O)n3ccsc3n2)cc1	none (no result: D2 ag-1, D2 antag, D2 PAM-2)
Cc1cc(C)n2nnnc2n1	D2 antag 38
COc1cc(C(=O)O)nc2ccc([N+](=O)[O-])cc12	D2 antag 38
COc1ccc(CCNC(=O)c2cc(-c3ccc(C)c(C)c3)nc3ccccc23)cc1OC	none (no result: D2 ag-1, D2 antag, D2 PAM-2)
